Measurements as given in ChEMBL document CHEMBL3988442, “University of Dundee, Small-Polar-MMV Screening Library” (2021).
Several values for one entry are separate records, joined by “and”; a condition that tells them apart may be missing. Equal values may be shown once. The campaign covered roughly 34,000 compounds. About 290 (0.85%) showed an effect of 50% or more. What follows is part of a selection rich in strong results, with near analogues and random picks from the rest.

Test system: Plasmodium falciparum
Experiment: Plasmodium falciparum sporozoite viability assay
Type: functional, organism-based
Set-up: scale not given: in the data most compounds retested in dose-response had high values

Structure (SMILES): CCc1n[nH]c(C2CN(C(=O)c3ccnc(C)n3)CCO2)n1 (stereo not drawn)
- Percent Effect: -2.148%

Structure (SMILES): CN1CCc2nc3cc(C(=O)NCc4cccs4)ccc3c(=O)n2CC1
- Percent Effect: 0.8687%

Structure (SMILES): Cc1nc(-c2ccsc2)sc1C(=O)N1CCn2c(C)nnc2C1
- Percent Effect: 4.116%

Structure (SMILES): CN(C)CC1CSCCCN1C(=O)c1ccc(-c2ccccc2)cc1 (stereo not drawn)
- Percent Effect: 11.37%

Structure (SMILES): Cc1oncc1C(=O)N1CC[C@H]2[C@@H]1CCC(=O)N2CC1CCOCC1
- Percent Effect: 5.199%

Structure (SMILES): O=S(=O)(c1ccccc1)N1CC[C@]2(C[C@@H](OCC3CC3)CO2)C1
- Percent Effect: -7.967%

Structure (SMILES): Cc1cccc(Nc2nccnc2C2CCCN(CC(=O)N(C)C)C2)n1 (stereo not drawn)
- Percent Effect: 4.997%

Structure (SMILES): O=C(Nc1ccc(N2CCCC2)nc1)N1CCc2ccccc2C1
- Percent Effect (10 mM as filed; unlikely as a test dose): 79.37% and 82.46% and 84.57%

Structure (SMILES): O=C(c1[nH]nc(C2CC2)c1Cl)N1CCN(C2CC2)CC1
- Percent Effect (10 mM as filed; unlikely as a test dose): -13.62% and -21.71%

Structure (SMILES): Cc1c(-c2cc(C(=O)N3CCc4ncc(Cl)cc4C3)on2)cnn1C
- Percent Effect: 3.017%

Structure (SMILES): Cc1ccccc1-c1noc(CN2CC(n3cccn3)C2)n1
- Percent Effect: -26.31%

Structure (SMILES): O=C(c1cn(-c2cccc(Cl)c2F)nn1)N1CCCSCC1
- Percent Effect (10 mM as filed; unlikely as a test dose): -42.82% and -45.17%

Structure (SMILES): CC(C)(C)n1ncc2c(=O)n(CC(=O)NCc3ccccc3Cl)cnc21
- Percent Effect (10 mM as filed; unlikely as a test dose): 89.9% and 78.88%

Structure (SMILES): CC(O)CN1CCC(CNCc2ccc(C(N)=O)cc2)CC1 (stereo not drawn)
- Percent Effect: 0.9015%

Structure (SMILES): O=C(NCCc1ccccc1)c1cccc(S(=O)(=O)NC2CCOC2)c1 (stereo not drawn)
- Percent Effect: -7.302%

Structure (SMILES): CN(CC(=O)NCC(F)(F)F)Cc1nc2c(s1)CCCC2
- Percent Effect (10 mM as filed; unlikely as a test dose): 29.9% and 31.57%

Structure (SMILES): CC(CO)CN(Cc1ccccc1)Cc1cnc2ccccc2n1 (stereo not drawn)
- Percent Effect (10 mM as filed; unlikely as a test dose): 33.49% and 37.4%

Structure (SMILES): CCn1ncc2c1CCCC2NCc1cccc2c1OCO2 (stereo not drawn)
- Percent Effect (10 mM as filed; unlikely as a test dose): 87.89% and 80.38% and 88.9%

Structure (SMILES): c1csc(-c2noc(CN3CCc4cncnc4C3)n2)c1
- Percent Effect (10 mM as filed; unlikely as a test dose): 24.87% and 17.34% and 36.23%

Structure (SMILES): CN1CCN(Cc2cnc3n2CCN(Cc2cccs2)C3)CC1.O=C(O)C(F)(F)F.O=C(O)C(F)(F)F.O=C(O)C(F)(F)F
- Percent Effect: -13.03%

Structure (SMILES): O=C(O)CCNC(=O)N1CCc2c([nH]c3ccc(Cl)cc23)C1
- Percent Effect (10 mM as filed; unlikely as a test dose): -34.22% and -28.29%

Structure (SMILES): NC(=O)N1CCC2(CC1)CC(=O)N(CC1CCCO1)c1ccccc12 (stereo not drawn)
- Percent Effect: 6.567%

Structure (SMILES): O=C(C1=CCCC1)N1C[C@@H]2COC[C@]2(COc2ncccc2F)C1.O=C(O)C(F)(F)F
- Percent Effect: 10.29%

Structure (SMILES): c1ccc(Cc2nc(C3CC3)nn2-c2ccc3c(c2)OCCO3)nc1
- Percent Effect (10 mM as filed; unlikely as a test dose): 32.69% and 40.6%

Structure (SMILES): CC(C)(C(=O)N[C@@H]1CCC[C@@H](O)[C@@H]1O)c1cccc(F)c1
- Percent Effect: 7.186%

Structure (SMILES): Cn1cnc2c1CCN(c1ccnc(-c3ccccc3)n1)C2
- Percent Effect (10 mM as filed; unlikely as a test dose): 23.08% and 36.96% and 19.93%

Structure (SMILES): CNc1cc(C)nc(N2C[C@H](C3CC3)[C@@H](N)C2)n1
- Percent Effect (10 mM as filed; unlikely as a test dose): 11.54% and 8.166% and -2.157%

Structure (SMILES): C=Cn1ncc(CN2C[C@@H]3CCCN3C[C@H]2Cc2ccccc2)c1C
- Percent Effect: -1.399%

Structure (SMILES): c1ccc(-c2nc(CN3CCOC(Cn4cncn4)C3)cs2)cc1 (stereo not drawn)
- Percent Effect (10 mM as filed; unlikely as a test dose): 57.17% and 32.5% and 36.71%

Structure (SMILES): CC(=O)N1CC(c2ccnc(Nc3ccc(C)cn3)n2)C1
- Percent Effect (10 mM as filed; unlikely as a test dose): 15.77% and 8.208% and 11.03%

Structure (SMILES): CC(C)c1n[nH]c(C(=O)Nc2ccncc2)c1Br
- Percent Effect (10 mM as filed; unlikely as a test dose): 98.93% and 67.14% and 45.46%

Structure (SMILES): Cc1cnn(CC2CN(Cc3ccccn3)CCO2)c1 (stereo not drawn)
- Percent Effect: -1.077%

Structure (SMILES): CN(C)CCNC(=O)c1sc2ccccc2c1C1CCC(CN)CC1.Cl (stereo not drawn)
- Percent Effect: 13.87%

Structure (SMILES): COC(=O)c1cccn1C1CCN(Cc2nc3ccccc3o2)CC1
- Percent Effect: -2.498%

Structure (SMILES): CCn1cc(C(=O)N2CCOC(c3nc(-c4cccs4)no3)C2)cn1 (stereo not drawn)
- Percent Effect (10 mM as filed; unlikely as a test dose): 66.92% and 76% and 54.9%

Structure (SMILES): Cc1ccc(-c2nnc(CN3CCc4cnc(C)nc4C3)o2)cc1
- Percent Effect (10 mM as filed; unlikely as a test dose): 3.206% and -6.075% and -3.091%

Structure (SMILES): CCn1cc(NC(=O)NCCc2ccc3c(c2)OCCO3)cn1
- Percent Effect: -0.8103%

Structure (SMILES): CN(C)CCOCC1CN(Cc2ccc(F)cc2)Cc2nnn(C)c21.O=C(O)C(F)(F)F.O=C(O)C(F)(F)F (stereo not drawn)
- Percent Effect: 3.947%

Structure (SMILES): CNC(=O)[C@@H]1CCO[C@@H]2CCN(CCc3ccccc3)C[C@H]21.O=C(O)C(F)(F)F
- Percent Effect: 14.59%

Structure (SMILES): O=C(NCc1ccccn1)c1cnc(C2CCCN2)cn1 (stereo not drawn)
- Percent Effect: -5.932%

Structure (SMILES): c1cnc(-c2nc(CN3CCN(CC4CC4)CC3)cs2)nc1
- Percent Effect (10 mM as filed; unlikely as a test dose): 84.72% and 73.85% and 60.32%

Structure (SMILES): COCc1nc(CNC2CCCc3c2cnn3C(C)(C)C)cs1 (stereo not drawn)
- Percent Effect (10 mM as filed; unlikely as a test dose): 80.27% and 81.73%

Structure (SMILES): CC(CN1CCC(CCO)CC1)n1cnc2ccccc21 (stereo not drawn)
- Percent Effect (10 mM as filed; unlikely as a test dose): -16.85% and -31%

Structure (SMILES): CCn1ncc2c1CCCC2NCc1ccc(OC)c(C)c1 (stereo not drawn)
- Percent Effect: 1.069%

Structure (SMILES): Cc1ccc(CN(C)C(=O)CNC(=O)N2CCc3ccccc3C2)o1
- Percent Effect: 1.19%

Structure (SMILES): Cc1csc(NC(=O)c2cnc(C3CCCN3)cn2)n1.Cl (stereo not drawn)
- Percent Effect (10 mM as filed; unlikely as a test dose): 76.82% and 93.2% and 90.06%

Structure (SMILES): Cc1ccc(-c2nc(CN3CCCC3Cn3cc(C)cn3)no2)cc1 (stereo not drawn)
- Percent Effect: -11.03%

Structure (SMILES): Cc1nccc([C@@H]2C[C@H]3CN(S(=O)(=O)c4ccccc4)C[C@H]3O2)n1
- Percent Effect: -0.614%

Structure (SMILES): Cc1cccc(-c2noc(CN3CCc4c(ncn4C4CC4)C3)n2)c1
- Percent Effect (10 mM as filed; unlikely as a test dose): 39.81% and 43.38%

Structure (SMILES): O=C(c1cc(-c2cccnc2)[nH]n1)N1CCCC(c2cnccn2)C1 (stereo not drawn)
- Percent Effect: 12.79%

Structure (SMILES): O=C(NCC1CCCCC1)NC1CCCc2c1cnn2CCO (stereo not drawn)
- Percent Effect (10 mM as filed; unlikely as a test dose): 38.6% and 33.33% and 56.01%

Structure (SMILES): COCCN(C)c1ccc(NCc2cccnc2)nc1
- Percent Effect (10 mM as filed; unlikely as a test dose): 21.13% and 22.11%

Structure (SMILES): Cc1nc2cc(O)nn2c(C)c1CCC(=O)NCc1cc(Br)cs1
- Percent Effect: 3.643%

Structure (SMILES): Cc1cc2nc(SCC(=O)N3CCCCC3)n(C)c(=O)c2[nH]1
- Percent Effect: 16.8%

Structure (SMILES): O=c1[nH]c(CCN2CCCC2Cn2cncn2)nc2ccccc12 (stereo not drawn)
- Percent Effect: 9.596%

Structure (SMILES): CC[C@@H](C)[C@@H](N)C(=O)Nc1cccc(-c2cnc(N(C)CCO)nc2)c1
- Percent Effect: 4.657%

Structure (SMILES): Cn1c(C2CC2)nc2c1CCN(Cc1nc(-c3ccsc3)no1)C2
- Percent Effect (10 mM as filed; unlikely as a test dose): 19.95% and 27.05% and 21.39%

Structure (SMILES): Cc1cncc(NC(=O)c2ccc(CN3CC[C@H](O)C3)cc2)c1
- Percent Effect (10 mM as filed; unlikely as a test dose): 88.45% and 79.14%
